Measured potencies and affinities stand elsewhere. Inconclusive results are not listed. A number with no mark means an inactive call.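 Rule for the calls: active = in every test run, a fitted half-maximal concentration for signal decrease at or below twice the highest tested concentration; inconclusive = runs disagree, flat 30 to 70% decrease, or poor fit; inactive = the rest.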
assay: activation of miR-122 Renilla sensor silencing – cell-based, Huh7 psiCHECK-miR122, Renilla luciferase, cherry-picked, dose response (AID 651956); settings: Huh7 psiCHECK-miR122 Renilla luciferase reporter, 48 h; series mostly up to 35 µM; activity change, negative = signal decrease: at the top concentration;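 note: 0% = median neutral control wells and -100% = median positive control wells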

| SMILES | activity change, negative = signal decrease |
| --- | --- |
| COc1cccc(CNC(=O)C[C@@H]2CC[C@H]3[C@H](COc4ccc(NC(C)=O)cc4C(=O)N3C)O2)c1 | 215% |
| CC(C)C(=O)Nc1ccc2c(c1)C(=O)N(C)[C@H]1CC[C@H](CC(=O)Nc3cccc(F)c3)O[C@@H]1CO2 | -23.6% |
| COc1ccc(CN2CCN(Cc3cccn3-c3ncccn3)CC2CCO)c(C)c1C (stereo not drawn) | -44.7% |
| CCC(=O)N1[C@H](CN(C)C(C)=O)[C@H](c2ccc(-c3cccnc3)cc2)[C@@H]1CO | -27.9% |
| COc1cccc(COc2cc3ccccc3nc2C)c1 | -4.9% |
| CN1C(=O)c2cc(NC(=O)c3cccs3)ccc2OC[C@H]2O[C@H](CC(=O)NCCN3CCCCC3)CC[C@H]21 | -21.6% |
| CCC(=O)N1[C@H](CO)[C@H](c2ccccc2)[C@H]1CNC(=O)CN1CCOCC1 | 168% |
| CCCNC(=O)N1C[C@@H]2[C@H](c3ccccc31)[C@H](CO)N2C(=O)C1CCOCC1 | -8.33% |
| O=C(N[C@H]1CC[C@H](CCn2cc(C3(O)CCCC3)nn2)O[C@H]1CO)c1ccccc1F | -22.4% |
| CC#CCCCC(=O)Nc1ccccc1C(=O)O | -9.61% |
| CCOC(=O)C1CN(S(=O)(=O)c2ccccc2)CCN1S(=O)(=O)c1ccccc1 (stereo not drawn) | 19.2% |
| C/C=C/c1ccc([C@H]2[C@@H](CO)N(C(C)=O)[C@@H]2CN(C(=O)COC)C(C)C)cc1 | 132% |
| CN(C[C@H]1N[C@@H](CO)[C@H]1c1ccc(-c2ccccc2)cc1)C(=O)C1CCC1 | -22.1% |
| CC(C)C(=O)Nc1ccc2c(c1)C(=O)N(C)[C@@H]1CC[C@H](CC(=O)O)O[C@H]1CO2 | -14.9% |
| CCCNC(=O)Nc1ccc2c(c1)C(=O)N(C)[C@@H]1CC[C@@H](CC(=O)NCC3CCCCC3)O[C@@H]1CO2 | 128% |
| CCNC(=O)C[C@H]1CC[C@@H]2[C@@H](COc3ccc(NC(=O)c4cccc(C(F)(F)F)c4)cc3C(=O)N2C)O1 | 32.7% |
| Cc1noc(C)c1NC(=O)Nc1ccc2c(c1)C(=O)N(C)[C@@H]1CC[C@H](CC(=O)N[C@H]3CCN(Cc4ccccc4)C3)O[C@H]1CO2 | 231% |
| COc1cccc(CNC(=O)C[C@H]2CC[C@@H]3[C@H](COc4ccc(NC(C)=O)cc4C(=O)N3C)O2)c1 | -32.5% |
| CC(=O)N1[C@H](CN(C)S(=O)(=O)c2ccccc2)[C@H](c2ccccc2)[C@@H]1CO | -17.7% |

| SMILES | activity change, negative = signal decrease |
| --- | --- |
| COCC(=O)N1[C@H](CO)[C@@H](c2ccccc2)[C@H]1CNC(=O)c1ccccn1 | 15.5% |
| Cc1ccc(OCCN2CCN(c3ncnc4sc(C)c(C)c34)CC2)cc1 | -40.6% |
| COc1ccc(-c2oc3ncnc(NCCCN4CCOCC4)c3c2-c2ccc(OC)cc2)cc1 | -8.77% |
| CCCCc1cc(=O)oc2cc(C)cc(OC(C)C(=O)O)c12 (stereo not drawn) | 21.7% |
| C/C=C/c1ccc([C@@H]2[C@@H](CO)N[C@@H]2CN(C(=O)C2CCCC2)C(C)C)cc1 | 72.6% |
| COc1ccccc1C(=O)N1C[C@@H]2[C@H](c3ccccc31)[C@H](CO)N2CC1CCCC1 | 198% |
| CC(=O)N(C)C[C@@H]1[C@@H](c2ccc(-c3cccc(C#N)c3)cc2)[C@H](CO)N1C(C)=O | 92.4% |
| CN1C(=O)c2cc(NC(=O)c3ccc4c(c3)OCO4)ccc2OC[C@@H]2O[C@@H](CC(=O)O)CC[C@@H]21 | 155% |
| CN1C(=O)c2cc(NC(=O)c3ccno3)ccc2OC[C@H]2O[C@@H](CC(=O)NCC3CC3)CC[C@@H]21 | -30.3% |
| COc1ccc(NC(=O)N(C)C[C@H]2Oc3cc(C#CCC(C)C)ccc3S(=O)(=O)N([C@@H](C)CO)C[C@H]2C)cc1 | -109% |
| COCC(=O)Nc1ccc2c(c1)C(=O)N(C)[C@@H]1CC[C@@H](CC(=O)NC3CCCC3)O[C@H]1CO2 | 156% [at 30 µM] |
| CC(C)C(=O)Nc1ccc2c(c1)C(=O)N(C)[C@H]1CC[C@H](CC(=O)NCCc3ccccc3)O[C@H]1CO2 | 182% |
| COCCNC(=O)C[C@@H]1CC[C@@H]2[C@H](COc3ccc(NS(=O)(=O)c4ccc(Cl)cc4)cc3C(=O)N2C)O1 | 10.6% |
| COC(=O)C[C@@H]1CC[C@@H]2[C@H](COc3ccc(NC(=O)c4ccc(F)c(F)c4)cc3C(=O)N2C)O1 | -16% |
| CCn1nnnc1SCC(=O)Nc1nnc(C(C)C)s1 | 82.1% |
| CCC(=O)N1[C@@H](CO)[C@H](c2ccccc2)[C@@H]1CN(C(C)C)S(C)(=O)=O | 182% |
| CN1C(=O)c2cc(NC(=O)c3ccccc3F)ccc2OC[C@H]2O[C@@H](CC(=O)NCc3ccc4c(c3)OCO4)CC[C@@H]21 | -23.1% |
| CCOC(=O)C1CCN(C(c2cccnc2)c2c(NC(=O)c3ccco3)sc(C)c2C)CC1 (stereo not drawn) | -28.7% |
| COc1ccc(-c2c(C(C)=O)c(C)nc3sc4c(c23)NC(c2ccccc2)NC4=O)cc1 (stereo not drawn) | -2.67% |

Source: PubChem BioAssay AID651956 (Broad Institute, 2012)
